Records with an inconclusive call do not appear. Activity calls are given as the source filed them. Unless noted, the call rests on the fitted dose curve; in most records, active means well fitted curve in the direction sought with a large enough effect in the repeat runs; inconclusive means weak or mixed curves; inactive means no such curve, though single readings can be large; an effect the other way counts as inactive or inconclusive.
Columns and labels:
[1] = target: Thyrotropin-releasing hormone receptor (Homo sapiens) (UniProt P34981); assay: qHTS assay to identify small molecule agonists of the thyrotropin-releasing hormone receptor (TRHR) signaling pathway (AID 1346891; calls by dose curve;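 further: HEK293 cells expressing TRHR with calcium dye readout; series mostly up to about 58 µM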)
In short: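 Agonist-mode calcium mobilisation screen: TRHR-transfected HEK293 cells cultured overnight (18 h), dye-loaded for 2 h at 37 °C, exposed to compounds, and monitored by fluorescence for 3 min.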

[2] = Human pregnane X receptor (PXR) small molecule agonists, qHTS cell viability counter screen (AID 1346977); further: nearly all actives have a fitted effect of over 50% in size
In short: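 Measures live-cell protease fluorescence (CellTiter-Fluor) in PXR-Luc HepG2 cells treated 24hr with compounds at 37C. Cells had 5hr to attach before pin transfer of DMSO solutions.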

[3] = Caspase-3/7 induction in HepG2 cells by small molecules, qHTS assay (AID 1346978); further: nearly all actives have a fitted effect of over 15% in size
In short: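 Wild-type HepG2 cells (2,000/well) were settled 5 h at 37 C, 5% CO2, then exposed to compounds in DMSO for 17 h. Caspase-3/7 activity was read by luminescence 30 min after adding Caspase-Glo 3/7 reagent at room temperature.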

[4] = Caspase-3/7 induction in CHO-K1 cells by small molecules, qHTS cell viability counter screen (AID 1346979); further: nearly all actives have a fitted effect of over 35% in size; further: potency means the concentration at half of the fitted maximal effect
In short: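 In the same wells as the caspase read, viability of compound-treated wild-type CHO-K1 cells was assessed using CellTiter-Fluor, added after 16hr at 37C and measured by fluorescence following 1hr further incubation.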

[5] = Caspase-3/7 induction in CHO-K1 cells by small molecules, qHTS assay (AID 1346980); further: nearly all actives have a fitted effect of over 15% in size
In short: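 Wild-type cells were seeded at 1,500 per well and settled 5 hr at 37 C, 5% CO2, then exposed to DMSO-dissolved compounds for 17 hr. Caspase-Glo 3/7 reagent was added, and luminescence was read after 30min at room temperature.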

[6] = Caspase-3/7 induction in HepG2 cells by small molecules, qHTS cell viability counter screen (AID 1346981); further: nearly all actives have a fitted effect of over 30% in size; further: potency means the concentration at half of the fitted maximal effect; on activity change, negative = cytotoxicity: series mostly up to about 92 µM
In short: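 In this quantitative HTS counter screen, compounds delivered in DMSO were left on unmodified HepG2 cells for 16 hr at 37 C. Viability was then determined fluorometrically with CellTiter-Fluor, in parallel with caspase-3/7 induction in the same wells.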

[7] = target: Nuclear receptor subfamily 1 group I member 2 (Homo sapiens) (UniProt O75469); assay: Human pregnane X receptor (PXR) small molecule agonists, qHTS assay (AID 1346982); further: nearly all actives have a fitted effect of over 35% in size
In short: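 Reporter HepG2 cells expressing PXR-Luc are cultured in charcoal-stripped FBS (5%), treated with compounds for 24 hr at 37 C, and assayed by ONE-Glo luminescence after 30 min at room temperature.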

[8] = target: Acetylcholinesterase (Homo sapiens) (UniProt P22303); assay: Acetylcholinesterase (AChE) small molecule antagonists: colormetric cell-based qHTS assay (AID 1347395; calls by dose curve; further: nearly all actives have a fitted effect of over 30% in size)
In short: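 Endogenous AChE of human neuroblastoma SH-SY5Y cells was measured with an Ellman-type DTNB/acetylthiocholine mix. Compound pretreatment lasted 30 min at 37 C; substrate reaction ran 90 min at 37 C.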

[9] = target: Acetylcholinesterase (Homo sapiens) (UniProt P22303); assay: Acetylcholinesterase (AChE) small molecule antagonists: enzyme-based qHTS assay (AID 1347397; calls by dose curve; further: nearly all actives have a fitted effect of over 55% in size); conditions: Potency: AChE enzyme activity inhibition
In short: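 Tox21 library chemicals are tested in qHTS format against recombinant human AChE. The enzyme, dispensed at 50 mU/mL, sits with compound for 30 min at room temperature. A DTNB–acetylthiocholine cocktail follows, and colour is read after 10 min.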

[10] = target: Acetylcholinesterase (Homo sapiens) (UniProt P22303); assay: Acetylcholinesterase (AChE) small molecule antagonists: fluorescence cell-based qHTS assay (AID 1347398; calls by dose curve; further: nearly all actives have a fitted effect of over 50% in size); conditions: Potency: AChE activity
In short: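 Cellular AChE inhibition: SH-SY5Y cells treated with test chemical for 30 min at 37 C, then acetylthiocholine hydrolysis followed over 40 min at room temperature via thiocholine-reactive Thiolite Green fluorescence (490/520 nm).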

[11] = target: Acetylcholinesterase (Homo sapiens) (UniProt P22303); assay: Acetylcholinesterase (AChE) small molecule antagonists: enzyme-based qHTS assay with human liver microsomes (AID 1347399; calls by dose curve; further: nearly all actives have a fitted effect of over 60% in size); conditions: Potency: qHTS inhibition
In short: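 Recombinant human AChE (50 mU/mL in the enzyme mix) and human liver microsomes (0.25 mg/mL final) were preincubated with compound and NADPH (0.25 mg/mL final) for 30 min at 37 C. Acetylthiocholine/DTNB was then added; thiocholine was read colorimetrically after 10 min at room temperature.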

[12] = target: Cytochrome P450 2D6 (Homo sapiens) (UniProt P10635); assay: Cytochrome P450 Family 2 Subfamily D Member 6 (CYP2D6) small molecule antagonists: luciferase reporter qHTS assay (AID 1671196); further: series mostly up to about 120 µM; nearly all actives have a fitted effect of over 50% in size
In short: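 Test chemicals meet CYP2D6 plus proluciferin substrate (10 min, RT); NADPH regenerating solution then drives turnover for 1 h. Detection reagent halts the reaction; luminescence measured after 20 min.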

[13] = target: Cytochrome P450 2C9 (Homo sapiens) (UniProt P11712); assay: Cytochrome P450 Family 2 Subfamily C Member 9 (CYP2C9) small molecule antagonists: luciferase reporter qHTS assay (AID 1671198); further: nearly all actives have a fitted effect of over 50% in size; further: potency means the concentration at half of the fitted maximal effect; on activity change, negative = inhibition: series mostly up to about 120 µM
In short: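 CYP2C9 activity was measured with a P450-Glo proluciferin substrate. Enzyme–substrate mix was held with compound for 10 min at room temperature, then NADPH regeneration solution was added for 1 h at 37C. Luciferin product was read as luminescence.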

[14] = target: Voltage-gated inwardly rectifying potassium channel KCNH2 (Homo sapiens) (UniProt Q12809); assay: Human Ether-a-go-go-Related Gene (hERG) channel small molecule antagonists: fluorescence cell-based qHTS assay (AID 1671200)
In short: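 Quantitative HTS in hERG-U2OS cells: thallium entry through the channel reports activity, read as continuous 480/540 nm fluorescence over 2 min after stimulus addition.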

[15] = target: Cytochrome P450 3A4 (Homo sapiens) (UniProt P08684); assay: Cytochrome P450 Family 3 Subfamily A Member 4 (CYP3A4) small molecule antagonists: luciferase reporter qHTS assay (AID 1671201); further: nearly all actives have a fitted effect of over 50% in size; further: potency means the concentration at half of the fitted maximal effect; on activity change, negative = inhibition: series mostly up to about 120 µM
In short: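 Inhibition of CYP3A4 is measured as loss of light: the enzyme converts a proluciferin substrate to luciferin, detected luminescently. Reaction ran 1 h at room temperature with NADPH regeneration after a 10 min compound preincubation.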

[16] = target: Cytochrome P450 2C19 (Homo sapiens) (UniProt P33261); assay: Cytochrome P450 Family 2 Subfamily C Member 19 (CYP2C19) small molecule antagonists: luciferase reporter qHTS assay (AID 1671197); further: nearly all actives have a fitted effect of over 65% in size; further: potency means the concentration at half of the fitted maximal effect; on activity change, negative = inhibition: series mostly up to about 120 µM
In short: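 P450-Glo CYP2C19 screening system; proluciferin substrate; DMSO compound stocks; 10 min RT preincubation; NADPH regeneration, 1 h at 37C; luciferin detection reagent, 20 min RT; luminescence as RLU.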

[17] = target: Cytochrome P450 1A2 (Homo sapiens) (UniProt P05177); assay: Cytochrome P450 Family 1 Subfamily A Member 2 (CYP1A2) small molecule antagonists: luciferase reporter qHTS assay (AID 1671199); further: nearly all actives have a fitted effect of over 50% in size; further: potency means the concentration at half of the fitted maximal effect; on activity change, negative = inhibition: series mostly up to about 120 µM
In short: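 Steps: enzyme-substrate mix dispensed; test compounds and furafylline control pinned in; 10 min room temperature; NADPH regeneration solution added, 1 h; reaction stopped with luciferin detection reagent; luminescence read after 20 min.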

[18] = target: Nuclear receptor subfamily 1 group I member 2 (Rattus norvegicus) (UniProt Q9R1A7); assay: Rat pregnane X receptor (rPXR) activation by small molecules, qHTS assay (AID 1346983); conditions: rPXR luciferase reporter cells, One-Glo luminescence, 24 h; max activation: stronger effect = higher value; further: nearly all actives have a fitted effect of over 20% in size
In short: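 Cell-based rPXR luciferase reporter assay, 2,000 cells per well, rested 5hr at 37 C before compound addition in DMSO, then 24 hr at 37 C. One-Glo reagent was added and luminescence read after 30 min at room temperature.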

[19] = target: Nuclear receptor subfamily 1 group I member 2 (Homo sapiens) (UniProt O75469); assay: CYP3A4 induction through human pregnane X receptor (PXR) by small molecules, qHTS assay (AID 1346984); further: nearly all actives have a fitted effect of over 40% in size
In short: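 Induction measured in HepG2-based DPX-2 cells co-expressing human PXR and a CYP3A4 promoter-driven luciferase. After a 24-hour compound exposure, cells received CYP3A4 luciferin substrate at 3uM final for 3 hours, and light output was then recorded.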

[20] = target: Nuclear receptor subfamily 1 group I member 2 (Homo sapiens) (UniProt O75469); assay: Human pregnane X receptor (PXR) activation by small molecules, qHTS assay (AID 1346985); further: nearly all actives have a fitted effect of over 40% in size
In short: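 DPX-2 cells (HepG2 co-transfected with a PXR response element and a CYP3A4-promoter luciferase construct) were seeded at 2,000 per well, rested 5 hr at 37C, then exposed to DMSO-dissolved compounds for 24 hr. Activation was read as luciferase luminescence.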
On the % scale 0 is the no-effect control and ±100 the full control effect.

Chain of Thyrotropin-releasing hormone receptor (Homo sapiens) (P34981 whole entry, looked up): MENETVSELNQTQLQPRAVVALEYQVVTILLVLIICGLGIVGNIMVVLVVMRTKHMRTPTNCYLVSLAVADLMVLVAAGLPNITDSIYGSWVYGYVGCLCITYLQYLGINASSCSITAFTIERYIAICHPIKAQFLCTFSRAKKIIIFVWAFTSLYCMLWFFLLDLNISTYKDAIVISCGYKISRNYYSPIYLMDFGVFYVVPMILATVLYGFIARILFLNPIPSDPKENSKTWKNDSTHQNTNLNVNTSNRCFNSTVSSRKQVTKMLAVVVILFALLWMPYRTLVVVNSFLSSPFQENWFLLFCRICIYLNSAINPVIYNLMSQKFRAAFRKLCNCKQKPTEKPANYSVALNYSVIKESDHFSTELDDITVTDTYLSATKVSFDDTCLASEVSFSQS
Chain of Cytochrome P450 2C9 (Homo sapiens) (P11712 whole entry, looked up): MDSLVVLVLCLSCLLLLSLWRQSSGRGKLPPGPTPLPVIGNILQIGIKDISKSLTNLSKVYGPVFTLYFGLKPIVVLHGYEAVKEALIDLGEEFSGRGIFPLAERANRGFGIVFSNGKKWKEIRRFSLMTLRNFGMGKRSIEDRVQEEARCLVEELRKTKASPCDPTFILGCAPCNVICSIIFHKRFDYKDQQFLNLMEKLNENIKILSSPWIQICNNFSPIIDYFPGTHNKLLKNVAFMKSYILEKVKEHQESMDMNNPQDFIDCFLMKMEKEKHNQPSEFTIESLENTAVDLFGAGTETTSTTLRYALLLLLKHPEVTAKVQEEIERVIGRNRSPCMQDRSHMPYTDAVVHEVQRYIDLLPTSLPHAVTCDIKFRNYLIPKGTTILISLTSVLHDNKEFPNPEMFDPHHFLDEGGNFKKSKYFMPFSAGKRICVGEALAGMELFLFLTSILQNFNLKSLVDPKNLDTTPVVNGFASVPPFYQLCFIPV
Chain of Voltage-gated inwardly rectifying potassium channel KCNH2 (Homo sapiens) (Q12809 whole entry, looked up): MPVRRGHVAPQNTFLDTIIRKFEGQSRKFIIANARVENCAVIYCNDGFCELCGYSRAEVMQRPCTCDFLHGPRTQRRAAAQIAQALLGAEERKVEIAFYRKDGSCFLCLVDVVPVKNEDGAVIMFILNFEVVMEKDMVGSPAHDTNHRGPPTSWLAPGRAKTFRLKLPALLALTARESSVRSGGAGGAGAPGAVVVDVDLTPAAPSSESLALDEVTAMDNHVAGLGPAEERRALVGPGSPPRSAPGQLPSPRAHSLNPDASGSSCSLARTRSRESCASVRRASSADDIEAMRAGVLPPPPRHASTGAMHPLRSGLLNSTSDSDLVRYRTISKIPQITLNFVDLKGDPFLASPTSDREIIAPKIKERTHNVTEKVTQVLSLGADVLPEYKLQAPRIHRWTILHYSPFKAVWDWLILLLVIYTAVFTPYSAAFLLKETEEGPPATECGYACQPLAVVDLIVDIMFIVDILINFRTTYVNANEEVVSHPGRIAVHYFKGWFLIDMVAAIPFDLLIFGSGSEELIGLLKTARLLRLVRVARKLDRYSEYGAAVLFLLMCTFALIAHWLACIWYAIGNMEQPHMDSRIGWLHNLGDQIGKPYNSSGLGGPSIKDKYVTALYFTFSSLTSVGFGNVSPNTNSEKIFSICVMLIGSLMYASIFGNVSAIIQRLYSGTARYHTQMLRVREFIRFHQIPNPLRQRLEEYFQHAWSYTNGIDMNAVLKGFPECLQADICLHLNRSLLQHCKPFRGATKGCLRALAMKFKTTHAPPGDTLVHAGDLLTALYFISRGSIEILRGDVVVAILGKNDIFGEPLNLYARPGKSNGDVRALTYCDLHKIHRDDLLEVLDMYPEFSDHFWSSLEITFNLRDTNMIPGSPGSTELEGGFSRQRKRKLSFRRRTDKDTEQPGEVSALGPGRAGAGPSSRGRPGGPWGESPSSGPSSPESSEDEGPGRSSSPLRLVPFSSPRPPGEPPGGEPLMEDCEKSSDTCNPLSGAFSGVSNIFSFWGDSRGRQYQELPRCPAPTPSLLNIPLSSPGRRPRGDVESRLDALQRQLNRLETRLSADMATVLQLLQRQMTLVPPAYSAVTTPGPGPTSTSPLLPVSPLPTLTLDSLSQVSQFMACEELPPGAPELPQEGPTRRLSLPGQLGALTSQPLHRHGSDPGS
Chain of Nuclear receptor subfamily 1 group I member 2 (Homo sapiens) (O75469 whole entry, looked up): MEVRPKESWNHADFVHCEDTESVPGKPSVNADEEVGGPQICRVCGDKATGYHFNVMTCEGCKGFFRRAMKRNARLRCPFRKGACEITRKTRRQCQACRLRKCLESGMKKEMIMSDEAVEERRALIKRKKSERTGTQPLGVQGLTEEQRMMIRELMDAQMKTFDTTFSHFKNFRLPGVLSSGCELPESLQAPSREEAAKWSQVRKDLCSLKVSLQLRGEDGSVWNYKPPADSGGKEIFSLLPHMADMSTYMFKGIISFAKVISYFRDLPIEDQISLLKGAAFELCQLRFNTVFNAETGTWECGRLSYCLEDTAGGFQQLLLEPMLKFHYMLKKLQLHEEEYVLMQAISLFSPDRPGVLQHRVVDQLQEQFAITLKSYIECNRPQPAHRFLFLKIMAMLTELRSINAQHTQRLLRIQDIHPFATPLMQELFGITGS
Chain of Cytochrome P450 2D6 (Homo sapiens) (P10635 whole entry, looked up): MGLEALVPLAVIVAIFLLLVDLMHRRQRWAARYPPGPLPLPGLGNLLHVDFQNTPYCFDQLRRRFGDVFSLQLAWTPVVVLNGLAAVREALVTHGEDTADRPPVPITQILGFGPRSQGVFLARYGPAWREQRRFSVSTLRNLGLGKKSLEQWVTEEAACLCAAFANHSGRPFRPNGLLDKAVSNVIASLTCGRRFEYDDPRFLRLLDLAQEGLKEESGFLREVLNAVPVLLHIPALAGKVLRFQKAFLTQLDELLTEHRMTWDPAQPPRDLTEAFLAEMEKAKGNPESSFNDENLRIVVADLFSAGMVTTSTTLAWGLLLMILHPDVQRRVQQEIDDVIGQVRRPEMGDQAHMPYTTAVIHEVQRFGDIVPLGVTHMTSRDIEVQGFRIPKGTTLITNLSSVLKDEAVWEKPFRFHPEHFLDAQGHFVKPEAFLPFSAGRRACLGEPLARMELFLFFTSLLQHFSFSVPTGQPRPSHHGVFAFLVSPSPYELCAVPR
Chain of Acetylcholinesterase (Homo sapiens) (P22303 whole entry, looked up): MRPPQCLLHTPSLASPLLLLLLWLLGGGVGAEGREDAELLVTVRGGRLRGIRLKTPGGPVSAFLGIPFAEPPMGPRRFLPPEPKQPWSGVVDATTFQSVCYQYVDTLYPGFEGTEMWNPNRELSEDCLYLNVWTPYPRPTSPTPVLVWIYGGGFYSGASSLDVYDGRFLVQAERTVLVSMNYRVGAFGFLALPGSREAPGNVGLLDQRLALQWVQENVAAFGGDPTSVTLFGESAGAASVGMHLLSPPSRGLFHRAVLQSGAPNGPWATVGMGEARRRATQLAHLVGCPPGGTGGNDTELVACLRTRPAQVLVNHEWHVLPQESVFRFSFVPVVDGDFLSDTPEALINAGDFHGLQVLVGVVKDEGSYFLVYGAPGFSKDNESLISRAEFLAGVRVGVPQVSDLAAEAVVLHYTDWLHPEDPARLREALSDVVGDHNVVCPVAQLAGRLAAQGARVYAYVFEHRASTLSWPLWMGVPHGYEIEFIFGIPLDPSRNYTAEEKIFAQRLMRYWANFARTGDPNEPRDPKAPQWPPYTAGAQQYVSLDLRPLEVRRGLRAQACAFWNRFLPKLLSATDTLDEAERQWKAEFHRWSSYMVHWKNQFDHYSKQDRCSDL
Chain of Cytochrome P450 1A2 (Homo sapiens) (P05177 whole entry, looked up): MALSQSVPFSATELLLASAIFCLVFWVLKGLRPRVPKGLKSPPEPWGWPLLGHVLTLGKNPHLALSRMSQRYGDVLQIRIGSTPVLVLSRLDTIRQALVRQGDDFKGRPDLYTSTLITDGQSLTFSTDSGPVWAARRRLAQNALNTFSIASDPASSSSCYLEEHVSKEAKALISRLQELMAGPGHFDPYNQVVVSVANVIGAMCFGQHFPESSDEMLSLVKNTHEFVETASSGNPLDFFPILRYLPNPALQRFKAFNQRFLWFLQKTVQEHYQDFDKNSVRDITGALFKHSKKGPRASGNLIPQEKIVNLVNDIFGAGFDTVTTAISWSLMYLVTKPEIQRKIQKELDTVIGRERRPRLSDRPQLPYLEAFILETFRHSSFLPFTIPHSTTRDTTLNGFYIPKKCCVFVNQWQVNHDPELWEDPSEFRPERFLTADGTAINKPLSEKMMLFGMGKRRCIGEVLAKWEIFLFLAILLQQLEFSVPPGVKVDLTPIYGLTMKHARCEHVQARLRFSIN
Chain of Cytochrome P450 2C19 (Homo sapiens) (P33261 whole entry, looked up): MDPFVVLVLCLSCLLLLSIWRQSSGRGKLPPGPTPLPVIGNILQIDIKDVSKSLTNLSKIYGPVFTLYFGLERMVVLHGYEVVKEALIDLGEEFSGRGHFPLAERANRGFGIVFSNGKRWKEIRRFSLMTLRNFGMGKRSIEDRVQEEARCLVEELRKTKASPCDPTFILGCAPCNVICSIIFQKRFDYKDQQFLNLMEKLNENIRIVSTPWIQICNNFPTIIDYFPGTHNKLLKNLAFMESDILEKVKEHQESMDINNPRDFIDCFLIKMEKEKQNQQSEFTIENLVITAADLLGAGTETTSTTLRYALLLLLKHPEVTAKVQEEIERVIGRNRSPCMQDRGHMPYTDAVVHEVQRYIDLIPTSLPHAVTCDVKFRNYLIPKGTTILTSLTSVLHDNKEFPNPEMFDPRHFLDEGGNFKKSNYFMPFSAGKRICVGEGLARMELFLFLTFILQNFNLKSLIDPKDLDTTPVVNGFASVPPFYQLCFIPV

Brc1ccccc1
inactive: Potency [1] | Potency [2] | Potency [3] | Potency [4] | Potency [5] | Potency [6] | Potency [7] | Potency [8] | Potency [9] | Potency [10] | Potency [11] | Potency [12] | Potency [13] | Potency [14] | Potency [15]

NCC(CC(=O)O)c1ccc(Cl)cc1 (stereo unspecified)
inactive: activation [1] -0.989% [at 0.218 µM] | activity change, negative = cytotoxicity [2] -0.756% [at 0.349 µM] | caspase activation [3] 1.78% [at 0.349 µM] | activity change, negative = cytotoxicity [4] 5.63% [at 0.349 µM] | caspase-3/7 activation [5] -0.192% [at 0.349 µM] | activity change, negative = cytotoxicity [6] 8.17% [at 0.349 µM] | activation [7] -6.38% [at 0.349 µM] | activity, negative = inhibition [8] 4.84% [at 0.435 µM] | activity change, negative = inhibition [9] 1.42% [at 0.435 µM] | activity change, negative = inhibition [10] 5.21% [at 0.439 µM] | activity change, negative = inhibition [11] -0.275% [at 0.435 µM] | activity change, negative = inhibition [12] -6.8% [at 0.435 µM] | activity change, negative = inhibition [16] -14.5% [at 0.435 µM] | activity change, negative = inhibition [13] 1.42% [at 0.435 µM] | activity change, negative = inhibition [17] 12.7% [at 0.435 µM] | activity change, negative = inhibition [14] -9.45% [at 0.29 µM] | activity change, negative = inhibition [15] 4.59% [at 0.435 µM]

CCc1ccc(C(=O)NN(C(=O)c2cc(C)cc(C)c2)C(C)(C)C)cc1
inactive: Potency [1] | Potency [2] | Potency [3] | Potency [5] | Potency [7] | Potency [8] | Potency [9] | Potency [10] | Potency [11] | Potency [12] | Potency [17] | Potency [14]
active: Potency [4] 27.3 µM | Potency [6] 9.69 µM | Potency [16] 5.03 µM | Potency [13] 11.2 µM | Potency [15] 5.03 µM

CC(Cl)C(C)Cl (stereo unspecified)
inactive: Potency [1] | Potency [2] | Potency [3] | Potency [4] | Potency [5] | Potency [6] | Potency [7] | Potency [8] | Potency [9] | Potency [10] | Potency [11] | Potency [12] | Potency [16] | Potency [13] | Potency [17] | Potency [14] | Potency [15]

C=CCOC(C)=O
inactive: Potency [1] | Potency [2] | Potency [3] | Potency [4] | Potency [5] | Potency [6] | Potency [7] | Potency [8] | Potency [9] | Potency [10] | Potency [11] | Potency [12] | Potency [14] | Potency [15]
active: Potency [16] 70 µM | Potency [13] 55.6 µM

Cn1sc(Cl)cc1=O
active: Potency [13] 71 µM
inactive: Potency [1] | Potency [2] | Potency [3] | Potency [4] | Potency [5] | Potency [6] | Potency [7] | max activation [18] -5.85% | Potency [19] | Potency [20] | Potency [8] | Potency [9] | Potency [10] | Potency [11] | Potency [16] | Potency [14] | Potency [15]

COc1cc(Cl)c(OC)cc1Cl
inactive: Potency [1] | Potency [2] | Potency [3] | Potency [4] | Potency [5] | Potency [6] | Potency [7] | Potency [8] | Potency [9] | Potency [10] | Potency [11] | Potency [12] | Potency [14]
active: Potency [16] 79.6 µM | Potency [17] 12.6 µM | Potency [15] 15.9 µM
